# Inconclusive results are not listed. Values without a mark were called inactive. Active and inactive are the calls of the source. Calls come from the whole dose curve; as a rule, active = well fitted cell-killing curve with a large enough effect in the repeat runs; inconclusive = weak or mixed curves, or effect the other way; inactive = flat fitted curve, though single readings scatter.
# Assay: cAMP Responsive Elements (CRE) small molecule antagonists, cell-based qHTS assay: qHTS cell viability counter screen (AID 2060913); note: nearly all actives have a fitted effect of over 40% in size
# Conditions: CRE-bla HEK293T viability, CellTiter-Glo luminescence, 5 h; series mostly up to 92.4 µM; viability change, negative = cytotoxic: at the top concentration
# Outline: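 HEK293T CRE-bla, 2,000 cells/well, 18 h preincubation; cpd in DMSO + NKH477 0.25 uM final, 3 h 37 C/5% CO2; LiveBLAzer 2 h RT, then CellTiter-Glo 30 min RT, luminescence.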
# % is set by controls: 0 for no effect and ±100 for the full control effect.
Compound,"viability change, negative = cytotoxic",Potency
Cc1nc(-c2ccc3c(c2)CCN(CCC2CCC(NC(=O)/C=C/c4ccc(F)cc4)CC2)CC3)no1 (stereo unspecified),0.472% [at 42.5 µM],
CCOc1ccccc1O,-1.01%,
OCCOCCOCCOCCOCCO,,inactive
C[C@@H]1NC(=O)[C@@H](N)CNC(=O)[C@H](C2CCNC(N)=N2)NC(=O)/C(=C/NC(N)=O)NC(=O)[C@H](CNC(=O)C[C@@H](N)CCCN)NC1=O (stereo partly specified),-0.0663% [at 0.349 µM],
CCOc1ccccc1OCC1CNCCO1 (stereo unspecified),0.659% [at 42.5 µM],
COc1ccc(N=Nc2cc(C)c(N=Nc3ccc(S(=O)(=O)O)cc3)cc2OC)cc1,1.27%,
CS(=O)(=O)CCNCc1ccc(-c2ccc3ncnc(Nc4ccc(OCc5cccc(F)c5)c(Cl)c4)c3c2)o1,-5.49% [at 42.5 µM],
CN(C)[C@@H]1C(=O)C(C(=O)NCN2CCCC2)=C(O)[C@@]2(O)C(=O)C3=C(O)c4c(O)cccc4[C@@](C)(O)C3C[C@@H]12 (stereo partly specified),-6.57% [at 42.5 µM],
CCc1cc(S(=O)(=O)O)c2cc(C(C)C)cccc1-2,14.1% [at 42.5 µM],
OCC(O)CN1CCN(c2ccccc2)CC1 (stereo unspecified),0.444% [at 42.5 µM],
CCCCNc1ccc(C(=O)OCCN(CC)CC)cc1,0.65% [at 42.5 µM],
COc1ccc(CCC(C)=O)cc1,,inactive
CCCCCCCCCCO,,inactive
Cc1ccc(C)c(O)c1,,inactive
CC(S)C(C)S (stereo unspecified),-3.16%,
FC1(F)C(F)(F)C(F)(F)C2(F)C(F)(C1(F)F)C(F)(F)C(F)(F)C1(F)C(F)(F)C(F)(F)C(F)(F)C(F)(F)C12F (stereo unspecified),-0.875%,
